# In PubChem BioAssay:
# Records with an inconclusive call do not appear. Activity calls are given as the source filed them.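 How the source made its calls, unless noted: active means inhibition above the screen-wide mean plus 3 SD, about 51%; inactive means the rest.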
# Columns and labels:
# [1] = yeast TOR pathway RPL19A-GFP modulators, primary screen, cell-based, S. cerevisiae, multiplex flow cytometry (AID 1862; in the data active means percent of DMSO control GFP below about 86%;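 further: lower values mimic rapamycin by blocking the RPL19A rise seen in DMSO cells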); settings: S. cerevisiae RPL19A-GFP strain, flow cytometry fluorescence, 3 h; at 10 µM; stronger effect = lower value
# [2] = modulators of MEP2-GFP levels in yeast, primary screen, S. cerevisiae, multiplex flow cytometry (AID 1867;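 active means GFP response, as percent of the DMSO control, above the screen-wide mean plus 3 SD, about 139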;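 further: median GFP channel fluorescence of barcode-gated MEP2-GFP cells measured by flow cytometry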); settings: S. cerevisiae MEP2-GFP strain, 3 h, at 10 µM, stronger effect = higher value, 100% means same as DMSO wells
# [3] = modulators of CIT2-GFP expression in yeast, primary screen, S. cerevisiae, GFP fusion, multiplex flow cytometry (AID 1870;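 active means percent response above a set limit, the screen-wide mean plus 3 SD, cut at about 130% in these data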;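 further: barcoded CIT2-GFP strain pooled with four other GFP strains with rapamycin as positive control; median GFP fluorescence per well over plate mean of DMSO wells so 100% = DMSO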); settings: 3 h, at 10 µM, stronger effect = higher value
# [4] = modulators of LAP4-GFP expression in yeast, primary screen, S. cerevisiae, multiplex flow cytometry (AID 1873;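 active means GFP signal, as percent of the solvent control, above the screen mean plus 3 SD, about 149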); settings: 3 h, at 10 µM, stronger effect = higher value
# [5] = modulators of AGP1-GFP expression in yeast TOR pathway, primary screen, cell-based, multiplex flow cytometry, S. cerevisiae (AID 1887;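 active means GFP signal above the screen-wide mean plus 3 SD, that is over about 124.5% of the solvent control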;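 further: AGP1-GFP fusion strain of S. cerevisiae within a five-strain barcoded multiplex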); settings: 3 h, at 10 µM, stronger effect = higher value
# [6] = inhibitors of CD8+ T cell-vesicle binding, pilot screen, LFA-1/ICAM-1 modulator project, MLPCN validation set, flow cytometry (AID 2523;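 active means response below a set limit, under 55% cells CD8-positive and vesicle-bound, and CD8 cells' 90th-percentile brightness under 279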;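 on vesicle binding response: mean PE anti-B7-1 fluorescence of CD8+ cells relative to row control; 100% = QL9-loaded vesicles with DMSO vehicle in the same plate row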); settings: 2C mouse CD8+ T cells, at 7 µM, stronger effect = lower value; double positive events: measured here: CD8+/vesicle+ event percentage
# [7] = biological target: Integrin beta-1 (Homo sapiens) + Integrin alpha-4 (Homo sapiens) (UniProt P13612+P05556); test: inhibition of HUTS-21 binding to VLA-4, pilot screen, VLA-4 allosteric modulator project, U937 cells, HUTS-21 mAb, flow cytometry, validation set (AID 2674;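 active means inhibition above 50%, about 3 SD of the validation set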;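 further: antibody binding induced by the VLA-4 ligand LDV present at three times its Kd; 0% = LDV ligand with antibody and no compound and 100% = antibody without LDV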); settings: HUTS-21 LIBS mAb binding, at 6.7 µM, stronger effect = higher value, binding induced by LDV ligand
# Sequence of Integrin beta-1 (Homo sapiens) + Integrin alpha-4 (Homo sapiens) (P05556 whole entry, looked up): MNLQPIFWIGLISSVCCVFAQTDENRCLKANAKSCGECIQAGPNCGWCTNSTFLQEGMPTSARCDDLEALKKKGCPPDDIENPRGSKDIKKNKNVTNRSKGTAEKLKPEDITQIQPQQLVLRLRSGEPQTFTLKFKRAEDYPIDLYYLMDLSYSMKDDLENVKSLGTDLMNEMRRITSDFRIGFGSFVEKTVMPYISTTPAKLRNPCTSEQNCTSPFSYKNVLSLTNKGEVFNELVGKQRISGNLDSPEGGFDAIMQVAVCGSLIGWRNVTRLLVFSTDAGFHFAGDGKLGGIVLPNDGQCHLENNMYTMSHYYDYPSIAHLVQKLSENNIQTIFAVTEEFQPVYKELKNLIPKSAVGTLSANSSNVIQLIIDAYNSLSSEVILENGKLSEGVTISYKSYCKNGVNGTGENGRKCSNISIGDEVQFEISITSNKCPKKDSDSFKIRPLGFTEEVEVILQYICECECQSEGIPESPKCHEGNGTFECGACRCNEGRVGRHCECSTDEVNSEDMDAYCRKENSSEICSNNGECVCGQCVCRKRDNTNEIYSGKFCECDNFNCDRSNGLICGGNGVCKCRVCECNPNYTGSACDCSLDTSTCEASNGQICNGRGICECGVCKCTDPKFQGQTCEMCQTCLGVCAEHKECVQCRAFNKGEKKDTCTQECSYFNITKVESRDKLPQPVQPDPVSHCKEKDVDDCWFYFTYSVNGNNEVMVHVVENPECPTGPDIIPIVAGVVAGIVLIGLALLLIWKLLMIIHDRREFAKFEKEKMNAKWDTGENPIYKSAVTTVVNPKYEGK
# Sequence of Integrin beta-1 (Homo sapiens) + Integrin alpha-4 (Homo sapiens) (P13612 whole entry, looked up): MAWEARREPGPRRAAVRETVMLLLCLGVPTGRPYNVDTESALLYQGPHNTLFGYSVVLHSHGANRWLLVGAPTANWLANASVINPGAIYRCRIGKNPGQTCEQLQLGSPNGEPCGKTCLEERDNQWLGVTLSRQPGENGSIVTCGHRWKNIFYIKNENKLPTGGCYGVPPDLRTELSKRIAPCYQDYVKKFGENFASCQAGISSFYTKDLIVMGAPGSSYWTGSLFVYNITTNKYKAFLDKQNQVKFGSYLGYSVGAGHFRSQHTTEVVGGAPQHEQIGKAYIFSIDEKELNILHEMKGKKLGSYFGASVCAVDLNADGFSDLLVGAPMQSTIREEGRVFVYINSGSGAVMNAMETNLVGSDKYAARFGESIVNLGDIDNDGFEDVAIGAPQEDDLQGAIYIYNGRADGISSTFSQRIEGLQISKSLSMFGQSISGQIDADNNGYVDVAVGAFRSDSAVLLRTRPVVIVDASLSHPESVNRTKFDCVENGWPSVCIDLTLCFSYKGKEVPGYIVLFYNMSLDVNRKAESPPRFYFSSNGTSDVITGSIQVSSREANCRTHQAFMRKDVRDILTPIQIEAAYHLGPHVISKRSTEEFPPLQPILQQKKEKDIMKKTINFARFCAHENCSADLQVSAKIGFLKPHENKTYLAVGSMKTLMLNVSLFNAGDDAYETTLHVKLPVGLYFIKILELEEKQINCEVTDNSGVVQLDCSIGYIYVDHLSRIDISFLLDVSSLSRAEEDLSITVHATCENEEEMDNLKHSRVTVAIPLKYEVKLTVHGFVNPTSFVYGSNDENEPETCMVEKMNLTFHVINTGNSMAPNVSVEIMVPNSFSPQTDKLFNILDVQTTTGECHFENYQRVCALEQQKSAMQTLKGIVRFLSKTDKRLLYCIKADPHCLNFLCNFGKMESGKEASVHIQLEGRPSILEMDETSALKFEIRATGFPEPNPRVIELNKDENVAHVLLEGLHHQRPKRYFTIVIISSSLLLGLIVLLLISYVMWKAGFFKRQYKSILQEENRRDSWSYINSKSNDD
# [8] = superoxide lowering in aged yeast cells, pilot screen, validation compound set (AID 2706;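 active means superoxide response below 65% of plate, a cut near 3 SD across the whole screen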;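 further: yeast exposed to compound for one week at 30 degrees C before staining; 100% = mean of all compound wells on the same plate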); settings: S. cerevisiae aging, superoxide DHE fluorescence; at 10 µM; stronger effect = lower value
# [9] = biological target: Beta-adrenergic receptor kinase 1 (Homo sapiens) (UniProt P25098); test: GRK2 binders displacing RNA aptamer, biochemical, validation, human GRK2, bead flow cytometry (AID 488806;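 active means aptamer binding inhibition above 30%, about 3 SD of noise from non-fluorescent compounds; inactive means inhibition at or below 30%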); settings: bead-bound GRK2, FAM-aptamer displacement, at 10 µM, stronger effect = higher value
# Sequence of Beta-adrenergic receptor kinase 1 (Homo sapiens) (P25098 whole entry, looked up): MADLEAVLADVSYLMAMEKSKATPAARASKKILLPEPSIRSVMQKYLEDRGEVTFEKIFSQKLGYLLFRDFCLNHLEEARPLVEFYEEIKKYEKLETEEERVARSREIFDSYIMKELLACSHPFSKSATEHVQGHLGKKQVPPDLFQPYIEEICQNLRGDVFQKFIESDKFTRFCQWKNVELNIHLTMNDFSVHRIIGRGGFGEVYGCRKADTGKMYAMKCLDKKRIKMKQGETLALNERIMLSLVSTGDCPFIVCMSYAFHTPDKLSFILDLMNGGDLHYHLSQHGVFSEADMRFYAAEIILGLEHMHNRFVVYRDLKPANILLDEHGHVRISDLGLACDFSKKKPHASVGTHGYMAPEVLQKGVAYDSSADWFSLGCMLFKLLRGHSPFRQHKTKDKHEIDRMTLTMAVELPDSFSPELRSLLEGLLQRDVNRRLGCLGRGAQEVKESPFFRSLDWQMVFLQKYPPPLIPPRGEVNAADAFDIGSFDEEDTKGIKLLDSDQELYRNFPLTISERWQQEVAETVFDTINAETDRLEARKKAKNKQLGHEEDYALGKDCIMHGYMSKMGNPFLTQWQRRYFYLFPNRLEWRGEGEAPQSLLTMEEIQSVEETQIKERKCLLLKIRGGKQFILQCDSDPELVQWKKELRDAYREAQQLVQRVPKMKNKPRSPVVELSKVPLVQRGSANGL
# [10] = biological target: Beta-2 adrenergic receptor (Homo sapiens) (UniProt P07550); test: beta2AR agonists driving receptor internalization, pilot screen, cell-based, FAP fluorogen, flow cytometry, validation set (AID 504459;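 active means percent response above 42, roughly 3 SD of non-fluorescent test compounds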;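 further: agonist-driven loss of surface beta2AR via internalization measured by FAP dye flow cytometry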); settings: Am2.2-beta2AR cells, FAP surface receptor flow cytometry; at 10 µM; stronger effect = higher value
# Sequence of Beta-2 adrenergic receptor (Homo sapiens) (P07550 whole entry, looked up): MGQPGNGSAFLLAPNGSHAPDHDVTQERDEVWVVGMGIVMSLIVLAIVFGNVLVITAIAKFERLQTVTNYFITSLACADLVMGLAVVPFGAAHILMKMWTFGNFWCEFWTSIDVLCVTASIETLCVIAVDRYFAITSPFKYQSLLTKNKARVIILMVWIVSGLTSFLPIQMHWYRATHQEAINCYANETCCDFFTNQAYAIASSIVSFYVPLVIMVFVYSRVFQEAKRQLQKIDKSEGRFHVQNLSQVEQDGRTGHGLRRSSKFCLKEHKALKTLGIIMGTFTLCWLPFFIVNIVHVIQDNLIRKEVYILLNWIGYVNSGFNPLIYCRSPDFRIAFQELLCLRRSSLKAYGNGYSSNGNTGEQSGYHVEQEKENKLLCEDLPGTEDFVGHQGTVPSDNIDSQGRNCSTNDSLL
# [11] = biological target: AP-2 complex subunit beta (Homo sapiens) (UniProt P63010); test: inhibitors of arrestin peptide binding to AP2, pilot screen, biochemical, validation set, GST-AP2 beads, flow cytometry (AID 504541;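 active means inhibition above 54%, about 3 SD of non-fluorescent compounds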;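 further: AP2 carries R879A mutation and is captured from E. coli lysate; bead-bound FITC arrestin peptide fluorescence measuring arrestin peptide binding to AP2; 0% = DMSO wells and 100% = excess unlabeled arrestin peptide control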); settings: FITC arrestin peptide, at 10 µM, stronger effect = higher value, AP2 beta2 appendage fragment, R879A mutant
# Sequence of AP-2 complex subunit beta (Homo sapiens) (P63010 whole entry, looked up, the tested form may be a part, one chain of several): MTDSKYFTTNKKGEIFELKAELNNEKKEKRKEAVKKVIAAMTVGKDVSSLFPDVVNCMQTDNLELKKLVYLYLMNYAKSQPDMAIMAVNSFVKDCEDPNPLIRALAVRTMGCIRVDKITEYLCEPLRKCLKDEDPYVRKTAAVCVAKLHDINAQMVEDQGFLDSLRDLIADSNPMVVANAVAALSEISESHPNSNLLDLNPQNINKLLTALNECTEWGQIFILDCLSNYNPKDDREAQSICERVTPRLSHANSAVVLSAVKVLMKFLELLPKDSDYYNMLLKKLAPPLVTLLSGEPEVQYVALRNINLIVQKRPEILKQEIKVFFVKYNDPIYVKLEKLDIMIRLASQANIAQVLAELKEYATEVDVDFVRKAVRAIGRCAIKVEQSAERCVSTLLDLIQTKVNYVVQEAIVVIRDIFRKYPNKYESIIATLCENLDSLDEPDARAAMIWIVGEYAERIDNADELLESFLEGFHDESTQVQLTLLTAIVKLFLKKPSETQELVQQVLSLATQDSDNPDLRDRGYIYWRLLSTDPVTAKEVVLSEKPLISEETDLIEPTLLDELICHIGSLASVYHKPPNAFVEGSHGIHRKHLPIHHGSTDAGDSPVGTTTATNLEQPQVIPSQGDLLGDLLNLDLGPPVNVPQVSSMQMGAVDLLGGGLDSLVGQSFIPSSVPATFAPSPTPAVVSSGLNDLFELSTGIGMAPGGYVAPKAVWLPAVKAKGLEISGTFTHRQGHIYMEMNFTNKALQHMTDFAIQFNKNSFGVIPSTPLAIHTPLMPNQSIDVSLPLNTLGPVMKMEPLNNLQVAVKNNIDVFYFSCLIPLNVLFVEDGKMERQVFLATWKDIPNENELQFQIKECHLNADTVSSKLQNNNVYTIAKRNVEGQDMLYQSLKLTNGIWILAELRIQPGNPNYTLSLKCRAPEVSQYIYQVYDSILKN
# [12] = yeast V-ATPase proton transport modulators, S. cerevisiae, pHLuorin, HTS validation (AID 504600; in the data active means response above about 15%;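 further: plate controls were DMSO for no effect and reference compound for full effect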); settings: S. cerevisiae pHLuorin cytosolic pH, at 10 µM, stronger effect = higher value
# [13] = tested on: anti-desmoglein-3 scFv antibody binding to human DSG3; test: inhibitors of anti-DSG3 scFv binding to DSG3, pilot screen, biochemical, validation compound set, bead-based, flow cytometry (AID 588368;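 active means binding below the plate cutoff, the plate median minus 3 SD, with a reading above zero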;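 further: signal is the median channel fluorescence of bead-bound GFP antibody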); settings: Protein G beads, DSG3-Fc, scFv-GFP binding, at 10 µM, stronger effect = lower value
# [14] = inhibitors of fungal efflux pumps CDR1, CDR2, MDR1, pilot screen, validation compound set, multiplex, phenotypic (AID 588506;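 active means efflux inhibition above 0.42, the validation set average plus 4 SD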;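 further: Nile Red retained in cells so higher fluorescence means more efflux inhibition; 0 = negative control wells and 1 = enniatin B 25 µM full block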); settings: S. cerevisiae pump-expressing triplex, Nile Red efflux flow cytometry; at 10 µM; stronger effect = higher value; the pumps come from Candida albicans
# [15] = biological target: ATP-binding cassette sub-family B member 6 (Homo sapiens) (UniProt Q9NP58); test: ABCB6 transporter inhibitors, pilot screen, K562-ABCB6 cells, flow cytometry, validation set (AID 588550); settings: K562-ABCB6 porphyrin accumulation, 1 h, at 10 µM, stronger effect = higher value;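 further: 0% = DMSO wells and 100% = benzethonium chloride 70 µM positive control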
# Sequence of ATP-binding cassette sub-family B member 6 (Homo sapiens) (Q9NP58 whole entry, looked up): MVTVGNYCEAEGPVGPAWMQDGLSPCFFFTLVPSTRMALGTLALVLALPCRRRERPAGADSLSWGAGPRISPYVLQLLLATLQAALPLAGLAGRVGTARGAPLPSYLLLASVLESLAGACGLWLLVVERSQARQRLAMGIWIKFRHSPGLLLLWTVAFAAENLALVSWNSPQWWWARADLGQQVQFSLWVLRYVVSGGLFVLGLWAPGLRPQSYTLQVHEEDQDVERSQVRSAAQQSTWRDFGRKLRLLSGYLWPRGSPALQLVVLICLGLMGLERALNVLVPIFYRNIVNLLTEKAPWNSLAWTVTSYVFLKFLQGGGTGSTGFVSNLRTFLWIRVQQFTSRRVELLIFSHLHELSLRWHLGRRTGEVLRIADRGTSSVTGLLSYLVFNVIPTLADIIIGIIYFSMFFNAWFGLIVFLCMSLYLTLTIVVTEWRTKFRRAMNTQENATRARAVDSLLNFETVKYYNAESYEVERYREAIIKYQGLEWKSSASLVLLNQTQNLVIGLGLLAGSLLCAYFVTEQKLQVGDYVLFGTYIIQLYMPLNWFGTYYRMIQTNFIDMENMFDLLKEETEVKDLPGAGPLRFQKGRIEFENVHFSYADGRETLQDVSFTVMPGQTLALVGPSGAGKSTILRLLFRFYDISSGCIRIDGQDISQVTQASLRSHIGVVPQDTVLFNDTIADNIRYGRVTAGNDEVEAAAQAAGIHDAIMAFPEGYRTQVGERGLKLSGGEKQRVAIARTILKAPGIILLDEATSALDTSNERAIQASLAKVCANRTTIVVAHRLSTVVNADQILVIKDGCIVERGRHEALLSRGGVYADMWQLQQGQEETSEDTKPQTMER
# [16] = promoters of myeloid differentiation in arrested cells, primary screen, cell-based, GFP/MAC1 double positive, flow cytometry, validation set (AID 588685;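 active means differentiation response of at least 50%, scaled between solvent and reference control, from cells with both markers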;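 further: compound exposure lasts four days before antibody staining and flow analysis; 0% = DMSO wells and 100% = 5 µM fulvestrant positive control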); settings: ER-HoxA9 marrow cells, stronger effect = higher value, normalized: vehicle 0, fulvestrant 100
SMILES,percent of DMSO control GFP [1],GFP response vs DMSO [2],percent response of DMSO control [3],GFP response vs DMSO [4],"GFP response, % of DMSO [5]",double positive events [6] [%],vesicle binding response [6],inhibition [7],superoxide response (% of plate) [8],aptamer binding inhibition [9],response [10],inhibition [11],response [12],binding (% of control) [13],efflux inhibition (fraction of control) [14],inhibition [15],differentiation response [16]
C=C(C)C(=O)Nc1ccc(NC(C)C)cc1,104% (inactive),104% (inactive),97.6% (inactive),106% (inactive),101% (inactive),66,170% (inactive),9.63% (inactive),96.6% (inactive),4% (inactive),0.61% (inactive),19.3% (inactive),-7.05% (inactive),95.1% (inactive),-0.09 (inactive),0% (inactive),-8.96% (inactive)
COc1ccc(OCc2cccc(C(=O)NN)c2)cc1,94.8% (inactive),97.4% (inactive),105% (inactive),98.2% (inactive),86.3% (inactive),59.7,167% (inactive),-8.62% (inactive),98.7% (inactive),8% (inactive),11.1% (inactive),-3.59% (inactive),-1.43% (inactive),103% (inactive),-0.28 (inactive),3% (inactive),-13.6% (inactive)
NC(=O)c1cccnc1,86.7% (inactive),121% (inactive),110% (inactive),79.8% (inactive),98.7% (inactive),45,242% (inactive),7.43% (inactive),111% (inactive),3% (inactive),8.79% (inactive),-4.05% (inactive),1.76% (inactive),99.8% (inactive),-0.28 (inactive),9% (inactive),-1.64% (inactive)
C[C@@H]1CCC[C@H](C)N1NC(=O)c1ccc(Cl)c(S(N)(=O)=O)c1,105% (inactive),106% (inactive),107% (inactive),110% (inactive),113% (inactive),61.3,165% (inactive),4.27% (inactive),91.8% (inactive),-2% (inactive),6.03% (inactive),2.8% (inactive),1.78% (inactive),105% (inactive),0.5 (active),-5% (inactive),-8.96% (inactive)
CC(C)[C@H](NC(=O)[C@@H]1CSCN1C(=O)OC(C)(C)C)C(=O)NCC1CCC(C(=O)O)CC1 (stereo partly specified),99.7% (inactive),97.4% (inactive),104% (inactive),84.6% (inactive),96.3% (inactive),64.5,283% (inactive),-4.52% (inactive),82.1% (inactive),4% (inactive),-5.23% (inactive),-2.51% (inactive),3.84% (inactive),98.9% (inactive),0.01 (inactive),109% (active),0.8% (inactive)
CC(C)OC(=O)c1ccc(NC(=O)c2cncc(Br)c2)cc1,103% (inactive),104% (inactive),98.6% (inactive),103% (inactive),88.5% (inactive),56.1,143% (inactive),16.3% (inactive),114% (inactive),-1% (inactive),0.79% (inactive),-2.11% (inactive),4.94% (inactive),99% (inactive),0.04 (inactive),-3% (inactive),-7.5% (inactive)
CC(CN1c2ccccc2Sc2ccccc21)N(C)C (stereo unspecified),92.4% (inactive),117% (inactive),111% (inactive),78.1% (inactive),94.9% (inactive),74.2,363% (inactive),-2.27% (inactive),84.2% (inactive),-3% (inactive),-2.04% (inactive),1.26% (inactive),-2.78% (inactive),97.2% (inactive),-0.53 (inactive),10% (inactive),-1.64% (inactive)
OCCN(CCO)c1nc(N2CCCCC2)c2nc(N(CCO)CCO)nc(N3CCCCC3)c2n1,105% (inactive),102% (inactive),100% (inactive),107% (inactive),108% (inactive),62.5,175% (inactive),-9.63% (inactive),98% (inactive),3% (inactive),7.65% (inactive),18.6% (inactive),15.4% (active),106% (inactive),0.08 (inactive),-6% (inactive),-7.94% (inactive)
CCCCCCCC(=O)OCC(O)CO (stereo unspecified),108% (inactive),103% (inactive),97.8% (inactive),92.7% (inactive),90.3% (inactive),60.6,45.8% (inactive),0.58% (inactive),110% (inactive),3% (inactive),-8.74% (inactive),-8.36% (inactive),4.53% (inactive),98.7% (inactive),0.02 (inactive),5% (inactive),2.2% (inactive)
COc1ccc(C2OC[C@H]3O[C@H](O)[C@H](NC(C)=O)[C@@H](O)[C@@H]3O2)cc1 (stereo partly specified),99.8% (inactive),106% (inactive),97.6% (inactive),95.9% (inactive),97.5% (inactive),76.5,135% (inactive),6.95% (inactive),98.6% (inactive),0% (inactive),8.93% (inactive),6.9% (inactive),4.88% (inactive),95.3% (inactive),-0.04 (inactive),12% (inactive),-4.57% (inactive)
CC(C)(C)c1ccc(/C=C/C(=O)N2CCCCC2)cc1,96.1% (inactive),103% (inactive),78.7% (inactive),116% (inactive),97.7% (inactive),59.2,150% (inactive),10.5% (inactive),98.8% (inactive),1% (inactive),46.6% (active),3.48% (inactive),-0.06% (inactive),98.4% (inactive),0.26 (inactive),8% (inactive),8.8% (inactive)
CN(C)CC/C=C1\c2ccccc2Sc2ccc(Cl)cc21,104% (inactive),110% (inactive),103% (inactive),106% (inactive),106% (inactive),64.5,157% (inactive),9.63% (inactive),88.7% (inactive),-5% (inactive),19.9% (inactive),54.9% (active),-15.9% (inactive),106% (inactive),0.08 (inactive),9% (inactive),-17.7% (inactive)
CCC1CCc2c(sc(NC(=O)c3cccnc3)c2C(N)=O)C1 (stereo unspecified),97.6% (inactive),102% (inactive),96.4% (inactive),108% (inactive),107% (inactive),64.4,252% (inactive),-38.6% (inactive),99.6% (inactive),7% (inactive),-24.4% (inactive),5.47% (inactive),-30.9% (inactive),98.3% (inactive),-0.09 (inactive),14% (inactive),38.4% (inactive)
C[N+](C)(C)CCOP(=O)([O-])OC[C@H](O)CO,103% (inactive),103% (inactive),105% (inactive),108% (inactive),114% (inactive),60.1,133% (inactive),-3.77% (inactive),94.8% (inactive),1% (inactive),2.22% (inactive),-6.21% (inactive),0.86% (inactive),102% (inactive),0.25 (inactive),22% (inactive),-6.03% (inactive)
O=C(Nc1ccccc1C(=O)N1CCCCCC1)c1ccccc1Cl,103% (inactive),103% (inactive),94.9% (inactive),96.5% (inactive),102% (inactive),60.2,146% (inactive),-10.3% (inactive),115% (inactive),4% (inactive),-9.01% (inactive),26.6% (inactive),-0.64% (inactive),100% (inactive),-0.06 (inactive),7% (inactive),8.02% (inactive)
CCCNCC(O)COc1ccccc1C(=O)CCc1ccccc1 (stereo unspecified),101% (inactive),110% (inactive),89.6% (inactive),88.7% (inactive),92.9% (inactive),62.4,894% (inactive),21.3% (inactive),98.6% (inactive),3% (inactive),-7.14% (inactive),-4.07% (inactive),0.31% (inactive),100% (inactive),0.11 (inactive),-1% (inactive),-0.73% (inactive)
Cc1[nH]c2ccccc2c1/C=C/c1nc2ccccc2c(=O)n1CCO,102% (inactive),106% (inactive),97.7% (inactive),110% (inactive),100% (inactive),59,200% (inactive),-15.4% (inactive),89.8% (inactive),7% (inactive),20.6% (inactive),12.7% (inactive),-3.06% (inactive),106% (inactive),0.33 (inactive),4% (inactive),0.8% (inactive)
CC1(C)CC(=O)c2cn3c(nc2C1)nc1ccccc13,102% (inactive),97.7% (inactive),104% (inactive),99.1% (inactive),102% (inactive),55.9,104% (inactive),9.63% (inactive),107% (inactive),-1% (inactive),-25.5% (inactive),17% (inactive),3.76% (inactive),103% (inactive),-0.12 (inactive),-6% (inactive),-6.03% (inactive)
